TEAD-YAP inh = TEAD-YAP interaction inhibition. HEK-TIYL cells, TEAD-Gal4/YAP UAS-luciferase luminescence. inhibition, % at 9.12 µM. actives 1.4% (n = 640,000). AID 1259422; in the data active = inhibition above about 32%;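 also: 0% = median of test compound wells and 100% = reference inhibitor wells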
FBW7 activator = human FBW7 E3 ligase activation, primary screen; AID 1259310; actives 0.13% (n = 650,000); normalized activity (activation), % at 26.1 µM; Q969H0; AlphaScreen FBW7–phospho-cyclin E peptide binding, activator screen; in the data active = normalized activity above about 1.9%;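 also: purified mutant Fbw7 with reduced substrate affinity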
GPR151 activ = human GPR151 activation. Q8TDV0. PathHunter beta-arrestin GPR151 cells, luminescence. activation, % at 11.2 µM. actives 1% (n = 650,000). AID 1508602; in the data active = activation above about 4.9%;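 also: 0% = median of compound wells and 100% = cells with positive control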
Target sequence (Q8TDV0 whole entry, looked up): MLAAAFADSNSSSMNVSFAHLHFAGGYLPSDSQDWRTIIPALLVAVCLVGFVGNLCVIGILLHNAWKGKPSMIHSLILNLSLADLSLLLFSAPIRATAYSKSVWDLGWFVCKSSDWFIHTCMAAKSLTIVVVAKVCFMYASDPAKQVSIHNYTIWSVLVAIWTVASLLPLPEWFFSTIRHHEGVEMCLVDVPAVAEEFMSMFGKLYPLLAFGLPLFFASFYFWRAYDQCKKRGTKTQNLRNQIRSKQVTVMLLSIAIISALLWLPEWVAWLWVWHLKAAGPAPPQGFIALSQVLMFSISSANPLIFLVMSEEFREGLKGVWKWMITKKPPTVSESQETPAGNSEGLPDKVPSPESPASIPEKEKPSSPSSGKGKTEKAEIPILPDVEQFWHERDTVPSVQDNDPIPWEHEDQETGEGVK
MITF primary = human MITF inhibition, primary screen | O75030 | AlphaScreen MITF homodimerization, bead proximity signal | inhibition, % at 2.6 µM | actives 0.91% (n = 650,000) | AID 1259374; in the data active = inhibition above about 50%;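 also: 0% = vehicle wells with protein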
The depositor's hits bear a star; . = not tested or not shown; ! = repeats disagree. Sampled rows, rich in hits. Any-hit rate of the full collection: about 3.4%.

SMILES | TEAD-YAP inh | FBW7 activator | GPR151 activ | MITF primary
COc1cccc(-c2nnc(SCC(=O)Nc3cc(Cl)ccc3OC)n2-n2cccc2)c1 | 52.0* | 0.1 | 0.8 | 6.1
CCCc1ccc(-c2ccc(C(=O)OCc3ccco3)cc2)nc1 | 52.3* | -0.1 | -2.0 | 1.0
CC1=C(C(=O)OCc2ccc3c(c2)OCO3)C(c2ccc(F)cc2)NC(=O)N1 (stereo not drawn) | 60.8* | -0.1 | 1.4 | 12.1
COc1ccc(-c2[nH]nc3nc(-c4cccc(C(=O)N(C)C)c4)ccc23)cc1OC | 12.4 | 0.1 | 0.1 | -2.3
CN(CCO)CCCCOc1ccc2c(c1)C(=O)c1cc(OCCCCN(C)CCO)ccc1-2 | -8.0 | -0.1 | -0.6 | -3.7
O=C(Nc1ccc(O)cc1)c1ccccc1Cl | 51.9* | 0.1 | -0.9 | 0.1
Cc1ccc2oc(=O)cc(CSc3nc(C)cc(C)c3C#N)c2c1 | 50.9* | 0.1 | -2.2 | -7.5
O=C(Cc1ccc2c(c1)OCCCO2)c1ccc(O)cc1O | 61.4* | 0.0 | 2.3 | 3.5
CCC1(C)CC2(CCCN(CC#CCN3CCOCC3)C2)CCO1 (stereo not drawn) | 2.4 | 0.7 | -0.1 | -0.5
Cn1c(=O)c2c(ncn2Cc2cccc(I)c2)n(C)c1=O | 38.5* | -0.2 | 0.4 | -7.9
Cc1ccc(NS(=O)(=O)c2ccccc2C#N)c(C)c1 | 6.9 | 0.5 | -1.9 | 9.8
Cc1ccc(-c2ccc(OCCN3CCOCC3)nc2)cc1 | -23.2 | -0.2 | 0.5 | 16.8
CCc1ccc2oc(-c3ccccc3)cc(=NCC(=O)O)c2c1 | 32.2* | -0.1 | -3.2 | 14.3
CCC(Sc1nnc2c3cc(Br)ccc3n(C)c2n1)C(=O)Nc1ccc(OC(F)(F)F)cc1 (stereo not drawn) | 3.5 | 0.0 | 0.3 | 0.8
COc1ccc(N2C(=O)NC(=O)/C(=C\c3ccsc3)C2=O)cc1 | -7.3 | 0.0 | 1.6 | -17.2
Cc1nc(C)n(-c2ccc(Nc3nc(-c4cnn(C)c4)cc(N(C)C)n3)cc2)n1 | 33.0* | -0.2 | -2.5 | 14.9
c1ccc(-c2cnc3ccc(NCc4ccccn4)nn23)cc1 | 38.9* | -0.1 | 0.0 | -3.7
O=C(NCc1cccnc1)c1ccc2c(=O)n(-c3ccccc3F)c(=S)[nH]c2c1 | -10.9 | -0.1 | -0.3 | 6.2
COc1cc2c(cc1OC)CN(S(=O)(=O)c1ccc(Cl)cc1)CC2 | -8.8 | -0.2 | -0.1 | 1.4
O=C1CCCN1c1ccc(S(=O)(=O)Nc2ccc(Cl)c(Cl)c2)cc1 | 45.6* | 0.0 | 1.2 | -3.7
Fc1cncc(-c2ccnc(Nc3ccc(-c4cnn(CCN5CCOCC5)c4)cc3)n2)c1 | -3.8 | 0.4 | 1.9 | 10.0
O=C(O)CNc1ncnc2ccc(Br)cc12 | 3.3 | -0.1 | -0.7 | 12.7
COc1cc(C2CC(=O)Nc3cc4c(cc32)OCO4)cc(OC)c1OC (stereo not drawn) | 48.6* | -0.1 | -0.2 | -6.8
Fc1ccccc1-c1cnn2c(NCc3ccccn3)ccnc12 | -20.9 | 2.2* | 0.4 | -1.0
Cc1ccc(S(=O)Cc2ccc(C(=O)N3CCN(c4ccccc4)CC3)o2)cc1 (stereo not drawn) | 49.7* | 0.1 | 0.4 | 2.5
SMILES | TEAD-YAP inh | FBW7 activator | GPR151 activ | MITF primary
CC(=O)N1CCc2ccc(NS(=O)(=O)c3ccc(C(C)(C)C)cc3)cc21 | 32.4* | 0.1 | 1.7 | 6.6
Cc1ccc(CC(NC(=O)c2ccccc2)C(=O)NC(C(=O)O)C(C)C)cc1 (stereo not drawn) | 4.5 | -0.1 | 0.2 | 10.5
CC(=O)N(C(C)=O)N1C(=O)/C(=C/c2ccc3c(c2)OCO3)SC1=S | -4.6 | 0.1 | -1.3 | -5.7
O=C(CSc1nnc(NC(=O)c2cccc3ccccc23)s1)Nc1nccs1 | -0.1 | 0.6 | -0.7 | 10.1
CN(C)CCNC(=O)c1cc2c(Cl)nc3ccccc3c2s1 | 54.9* | 0.3 | -2.4 | 17.8
O=C(Nc1cccc(C(F)(F)F)c1)N1CCC(c2nc(-c3ccnnc3)no2)CC1 | -8.9 | -0.1 | -1.0 | 7.0
COc1c(Cl)cc(Cl)cc1C=C1c2cc(C(C)=O)ccc2-c2ccc(C(C)=O)cc21 | -33.6 | 0.0 | -0.9 | 12.1
Cc1sc(NC(=O)c2ccncc2)nc1-c1ccc2c(c1)CCN2C(=O)C1CC1 | 38.4* | 0.0 | 0.3 | -12.8
CCOc1ccc(-c2nc(-c3ccccn3)no2)cc1 | 98.1* | 0.0 | -8.4 | 6.1
COCCCNC(=O)Cn1cc(/C=C(\C#N)C(=O)NC2CCCCCC2)c2ccccc21 | 3.8 | 0.0 | -0.2 | -2.4
Cn1ccc(-c2ccccc2Nc2ccnc(Nc3ccc(N4CCOCC4)cc3)c2)n1 | 46.9* | -0.6 | 1.7 | -5.6
c1ccc(-c2cnn3c(NCCc4cccnc4)ccnc23)cc1 | 80.0* | 0.0 | -0.7 | -6.4
Cc1nc(C)n(-c2ccc(Nc3ncc4ccc(-c5cnn(C)c5)nc4n3)cc2)n1 | 72.1* | -0.1 | -0.5 | 1.5
Cc1ccsc1C1C(C#N)=C(N)N(c2sc3c(c2C#N)CCCCC3)C2=C1C(=O)CC(C)(C)C2 (stereo not drawn) | 4.4 | 0.0 | 0.4 | -0.2
O=C(c1ccc2cncc(-c3ccccc3)c2n1)N1CCOCC1 | 36.2* | -0.4 | -2.5 | 16.9
COCc1cc(C)nc2sc3c(=O)n(-c4ccc(C)cc4C)nnc3c12 | 5.4 | 0.1 | 1.1 | 16.2
O=C(/C=C/c1ccc(S(=O)(=O)N2CCCCCC2)cc1)OCC(=O)c1ccc[nH]1 | 5.6 | 0.0 | 1.1 | 12.6
O=C(Cc1cn(-c2ccc(N3CCN(Cc4ccc5c(c4)OCO5)CC3)nn2)c2ccccc12)NCc1ccccc1 | 7.6 | -0.1 | 2.4 | 2.8
COc1cn(-c2ccc(F)cc2)nc1C(=O)Nc1ccccc1SC | 32.4* | 0.1 | 0.8 | 5.6
Cc1cc(-c2ccc(N=Nc3ccc4c(S(=O)(=O)O)cc(S(=O)(=O)O)c(N)c4c3O)c(C)c2)ccc1N=Nc1ccc2c(S(=O)(=O)O)cc(S(=O)(=O)O)c(N)c2c1O | . | 0.1 | 0.4 | 77.6*
O=C(Nc1nnc(-c2ccc3c(c2)OCCO3)o1)c1ccccc1Br | 67.7* | 0.0 | -1.2 | 20.9
CCOc1cccc2cc(C(=O)Nc3cc(C)nn3C)oc12 | 10.4 | 0.1 | -0.5 | 9.9
CCOc1cc(C(=O)Nc2ccc(-c3ccn[nH]3)cc2)cc(OCC)c1OCC | 50.6* | 0.5 | -1.1 | 11.7
CCOC(=O)c1c(NC(=O)CSc2nnc(CNC(=O)c3cccs3)n2-c2ccc(OCC)cc2)sc2c1CCCCC2 | -2.5 | -0.1 | -1.0 | -1.0
COC(=O)N/N=C1\CC(C)CC(C)(C)C1 (stereo not drawn) | -6.8 | 0.4 | -1.0 | 11.3
SMILES | TEAD-YAP inh | FBW7 activator | GPR151 activ | MITF primary
O=C(Nc1ccccc1)c1cc(S(=O)(=O)N(CCO)CCO)ccc1Br | -5.7 | 0.0 | -1.7 | 0.7
COc1cc(OC)c(OC)cc1CN(C)C1CCN(C)CC1 | -4.5 | -0.1 | 0.0 | 25.4
Cc1ccc(N2CC(O)(c3ccc(F)cc3)[N+]3=C2CCCC3)cc1 (stereo not drawn) | 0.3 | 0.2 | 0.1 | 0.0
CCCCOc1ccccc1C1C(C(=O)OC)=CN(C(C)C)C=C1C(=O)OC | 7.7 | 0.7 | -1.1 | -17.9
Nc1ccc2oc(-c3cc(Cl)ccc3Br)nc2c1 | 48.0* | 0.0 | 1.5 | -4.3
COc1ccc(C(=CCl)c2ccc(OC)cc2)cc1 | 41.6* | -0.1 | 2.3 | -9.1
CC(C)C(=O)NNC(=O)CSc1ncnc2c1cnn2-c1ccc(Cl)cc1 | 6.6 | 0.1 | 1.8 | 10.8
O=C(NN1C(=O)C2C3C=CC(C3)C2C1=O)c1ccncc1 (stereo not drawn) | -7.1 | 0.0 | -0.7 | 0.7

Source: PubChem BioAssay (The Scripps Research Institute Molecular Screening Center)
